Assay outcomes deposited in PubChem BioAssay by National Center for Advancing Translational Sciences (NCATS).
PLK1 PBD inh: blocks phosphopeptide binding to human PLK1 polo-box domain; P53350; Plk1 PBD binding of FITC phosphopeptide, fluorescence polarization; 2.8% of 360,000 active; Potency, µM, most hits filed as inhibitors; further: series mostly up to about 57 µM; nearly all actives have a fitted effect of over 65% in size
GCN5L2 inh: inhibitors of human GCN5L2 histone acetyltransferase. Potency, µM (doses to about 58.9 µM), usual class: inhibitors. GCN5L2 HAT assay, ThioGlo1 CoA-SH fluorescence. 0.21% of 390,000 active. AID 504327
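GCN5L2 (20 nM) in 50mM HEPES pH 7.5, 0.1mM EDTA, 0.01% Tween-20 preincubated 15 min with compounds at room temperature. Reaction started with H3(1-25) 75uM, acetyl-CoA 70uM, ThioGlo1 50uM; CoA-thiol fluorescence (Ex340/Em540) read at 0 and 20 min.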
TDP1 cell noCPT: qHTS for Inhibitors of human tyrosyl-DNA phosphodiesterase 1 (TDP1): qHTS in cells in absence of CPT; DT40 Tdp1-/- hTDP1 cells, no CPT, ATP luminescence, 48 h; Potency, µM (titrated, usually from 46.2 µM), most hits filed as inhibitors; 15% of 420,000 active; AID 686978, 2013; further: nearly all actives have a fitted effect of over 55% in size
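Luminescent ATP content (CellTiter-Glo) served as the growth readout. Knockout chicken DT40 cells expressing human TDP1 were exposed to compounds without camptothecin for a minimum 48 hr at 37 °C.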
TDP1 block: TDP1 (human) enzyme inhibition; AID 485290; Potency, µM (doses to about 130 µM), hits mostly inhibitors; Q9NUW8; 0.28% of 350,000 active; recombinant TDP1, AlphaScreen DNA substrate cleavage; further: nearly all actives have a fitted effect of over 40% in size
Target sequence (Q9NUW8 whole entry, looked up): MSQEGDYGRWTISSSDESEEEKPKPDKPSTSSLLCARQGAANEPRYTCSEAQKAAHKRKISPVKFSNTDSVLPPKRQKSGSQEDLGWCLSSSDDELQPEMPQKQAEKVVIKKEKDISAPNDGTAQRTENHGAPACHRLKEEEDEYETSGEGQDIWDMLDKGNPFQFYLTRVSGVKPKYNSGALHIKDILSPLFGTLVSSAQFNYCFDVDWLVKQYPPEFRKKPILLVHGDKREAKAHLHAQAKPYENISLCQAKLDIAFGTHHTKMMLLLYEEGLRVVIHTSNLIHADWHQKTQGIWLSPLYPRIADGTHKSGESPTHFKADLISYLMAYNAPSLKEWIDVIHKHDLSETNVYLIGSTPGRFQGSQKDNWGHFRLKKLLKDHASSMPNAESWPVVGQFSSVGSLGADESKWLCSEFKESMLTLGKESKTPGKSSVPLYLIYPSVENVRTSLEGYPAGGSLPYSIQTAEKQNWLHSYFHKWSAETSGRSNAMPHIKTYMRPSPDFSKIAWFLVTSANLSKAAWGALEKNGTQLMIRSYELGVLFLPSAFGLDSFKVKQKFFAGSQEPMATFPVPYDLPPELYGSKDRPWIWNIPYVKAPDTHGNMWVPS
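Steps: enzyme plus compound, 15 min RT; add biotin/phosphotyrosine-FITC oligonucleotide (15 nM final), react 5 min; add donor/acceptor beads (10 ug/ml final), 10 min; read AlphaScreen. Tdp1 at 1 nM final.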
DT40 TDP1 CPT: DT40-hTDP1 cell growth loss with CPT; 12% of 420,000 active; Potency, µM (highest dose often 46.2 µM), most hits filed as inhibitors; chicken DT40 Tdp1-/-;hTDP1 cells + 20 nM CPT, ATP luminescence, 48 h; further: nearly all actives have a fitted effect of over 55% in size
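Chicken DT40 Tdp1-/- cells stably complemented with human TDP1 were seeded at 400 cells/well in medium containing 20 nM camptothecin, exposed to pin-transferred compounds, and grown at 37 °C for at least 48 hr. Viability was read as ATP luminescence.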
VDR inhibitor: inhibitors of human vitamin D receptor. AID 504847. 0.93% of 400,000 active. P11473. Potency, µM, hits mostly inhibitors. VDR-SRC2-3 peptide fluorescence polarization, 2 h
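After 23 nl compound addition and a short centrifugation, plates sat for 2 hours at ambient temperature; polarization of fluorescence then indicated loss of VDR binding to peptide SRC2-3.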
A number is an active result; i = inactive; ? = inconclusive; nt = not tested or not shown; [ ] = remark or other dose. The list is not random: actives were taken first. Their share in the collection is about 18%. The call rests on the fitted dose curve; in most records, active means well fitted curve in the direction sought with a large enough effect; inconclusive means small, poorly fitted or top-dose-only effect, or another doubt; inactive means no such curve, though single readings can be large; an effect the other way counts as inactive or inconclusive.

SMILES	PLK1 PBD inh	GCN5L2 inh	TDP1 cell noCPT	TDP1 block	DT40 TDP1 CPT	VDR inhibitor
CCOc1ccc(Br)cc1/C=N/NC(=O)c1ccncc1	i	i	?	i	?	i
COc1ccccc1CNC(=O)CC(c1ccc(F)cc1)N1Cc2ccccc2C1=O (centres undefined)	nt	i	23µM	i	?	i
Cc1cc(N)c(-n2cc3c(c2-c2ccc(Br)cc2)c(=O)n(C)c(=O)n3C)cc1C	nt	i	13µM	i	16µM	i
COc1ccc(NC(=O)c2c(NC(=O)C(F)(F)F)sc3c2CCCCC3)cc1	nt	i	18µM	i[12.3 µM]	?	i
O=C(Nc1ccc2nc(SCCOc3ccccc3Cl)sc2c1)c1ccc2c(c1)OCO2	nt	i	?	i	?	i
Cc1ccc(/C=C/C(=O)N2CC(=O)Nc3ccccc32)o1	i	22.4µM	i	i	i	i
O=C(N/N=C/C(Cl)=C/c1ccc([N+](=O)[O-])cc1)C(=O)Nc1ccc(C(=O)O)cc1	30µM	i	21µM	i	15µM	?
O=C(Nc1cccc(Oc2ccc(C(=O)O)c(C(=O)O)c2)c1)c1ccc(-c2ccccc2)cc1	19µM	i	i	45µM	i	i
O=C(O)CC(NC(=O)CC(c1ccccc1)c1ccccc1)c1cccc([N+](=O)[O-])c1 (centres undefined)	i	i	i	nt	i	i
c1ccc2cnccc2c1	nt	nt	i	nt	i	nt
COc1ccc(N(CC(=O)Nc2cccc(C(C)=O)c2)S(=O)(=O)c2ccccc2)c(OC)c1	nt	i	6.51µM	i	7.31µM	i
CCc1ccc(S(=O)(=O)c2nnn3c2nc(Nc2ccc(F)cc2)c2cc(Cl)ccc23)cc1	nt	i	5.2µM	i	3.7µM	i
CCCCN1C(=O)C(CC(=O)NCCCCc2ccccc2)CC(C(=O)N(C)C)=C1C (centres undefined)	i	nt	?	nt	i	nt
CC[C@H](C)[C@H]1CNC(=O)C(=O)N1CC1CCN(CCc2ccccc2)CC1	i	nt	i	nt	i	i
Cc1ccc2c(c1)C(c1ccc(F)cc1)N(C(=O)COc1ccc(Cl)cc1Cl)CC(=O)N2 (centres undefined)	nt	i	?	i	21µM	i
Cc1cc(C(=O)CSc2nc3ccc(Cl)cc3[nH]2)c(C)n1Cc1ccco1	i	nt	18.4µM	nt	20.6µM	?
COc1cc(C(=O)N2CCN(S(=O)(=O)c3ccc(C)cc3)CC2)ccc1OCC(=O)N1CCOCC1	i	nt	i	nt	i	i
C=CCn1c(CNC(=O)c2ccccc2F)nnc1SCC(=O)NC(C)c1ccccc1 (centres undefined)	i	i	i	i	i	i
O=C1CN(C(=O)c2ccc(Cl)cc2Cl)C(c2ccc(F)cc2)c2cc(F)ccc2N1 (centres undefined)	nt	i	?	i	?	i
COC(=O)/C=C/C(=O)N1CCN(c2ccccc2C)CC1	i	i	16µM	i	?	i
Fc1cccc(/C=N/Nc2ccc(Cl)nn2)c1	i	i	i	nt	i	i
O=S(=O)(c1cccc(Cl)c1)N1CCN(c2nc(-c3ccccc3)nc3ccccc23)CC1	nt	nt	?	i	?	i
Cc1ccc(Cl)cc1Nc1nc2ccccc2c2nncn12	nt	i	23µM	i	?	i
Cc1cc(=O)[nH]c(Nc2cccc(Cl)c2C)n1	i	i	i	nt	i	i
CCCN(CCC)C(=O)Cc1ccc(F)cc1	i	i	?	nt	i	i
CC(C)(CNC(=O)c1cccc(S(=O)(=O)N2CCCCC2)c1)N1CCOCC1	i	nt	i	nt	i	nt
CCC(=O)N1CCN(c2ccc(NC(=O)COc3ccccc3[N+](=O)[O-])cc2)CC1	i	i	10µM	i	15µM	i
CC(C)N1CC2(CC(c3ccccc3C(F)(F)F)=NO2)CN1C(=O)c1ccc(C(C)(C)C)cc1 (centres undefined)	i	nt	21µM	nt	16µM	nt
Cc1noc(C)c1COc1ccc(C(=O)OCC(=O)N2CC3(C)CC2CC(C)(C)C3)cc1 (centres undefined)	i	i	18.4µM	i	?	i
COc1ccc(NC(=O)CCn2nc(-c3ccccc3OC)c3c(C)cc(C)nc32)cc1	nt	i	21µM	i	?	i
